{"source": "PubChem BioAssay", "note": "This is one part of the list. Activity calls are given as the source filed them.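 How the source made its calls, unless noted: active means mean inhibition across replicates above about 50% (limit read from the data); inactive means the rest.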", "data": [{"target": "Sentrin-specific protease 8 (Homo sapiens) (UniProt Q96LD8)", "sequence (Q96LD8 whole entry, looked up)": "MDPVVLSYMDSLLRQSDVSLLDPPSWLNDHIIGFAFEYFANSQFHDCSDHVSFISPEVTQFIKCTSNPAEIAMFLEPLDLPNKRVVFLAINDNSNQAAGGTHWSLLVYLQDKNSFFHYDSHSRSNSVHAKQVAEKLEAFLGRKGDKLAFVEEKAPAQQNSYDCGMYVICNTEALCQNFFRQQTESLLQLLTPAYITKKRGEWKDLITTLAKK", "experiment": "SENP8 protease inhibitors, retest, confirmation, biochemical, luminescence, single concentration (AID 488912)", "conditions": "Recombinant SENP8, Z-RLRGG-aminoluciferin luminescence, 60 min; at 12.5 µM; stronger effect = higher value", "values": [{"smiles": "O=[N+]([O-])c1ccccc1N/N=C1\\CCc2ccccc21", "inhibition": "-9.3% (inactive)"}, {"smiles": "CCCCSc1nnc(-c2ccc(C)cc2)o1", "inhibition": "19.5% (inactive)"}, {"smiles": "COc1ccc2nc(Nc3nc4cc5c(cc4s3)OCCO5)sc2c1", "inhibition": "20.4% (inactive)"}, {"smiles": "Cc1ccc(O)c(CNc2nc3ccccc3n2C)c1", "inhibition": "-5% (inactive)"}, {"smiles": "Cc1[nH]n(-c2ccc([N+](=O)[O-])cc2)c(=O)c1C=NCCN1CCN(C(=O)c2ccccc2F)CC1", "inhibition": "20.7% (inactive)"}, {"smiles": "N=c1c2c3c(sc2nc2n1CCCCC2)CCCC3", "inhibition": "10.9% (inactive)"}, {"smiles": "O=C(ON=C1CCN(S(=O)(=O)c2ccccc2)CC1)c1ccc(Cl)cc1", "inhibition": "12.5% (inactive)"}, {"smiles": "Oc1ccc(Br)cc1C=Nc1ccc2[nH]ncc2c1", "inhibition": "5.1% (inactive)"}, {"smiles": "O=c1c(-c2ccccc2)coc2cc(O)ccc12", "inhibition": "61.7% (active)"}, {"smiles": "O=C1/C(=C/c2cccs2)CCC1C1CCCC1", "note": "(stereo not drawn)", "inhibition": "50.9% (active)"}, {"smiles": "O=c1oc2cc(O)ccc2cc1-c1ccc(F)cc1", "inhibition": "98.4% (active)"}, {"smiles": "O=C(COc1ccc2oc3c(c2c1)CCCC3)Nc1ccccn1", "inhibition": "4.9% (inactive)"}, {"smiles": "COc1cccc(C(=O)c2cc3ccc(O)cc3oc2=O)c1", "inhibition": "98.7% (active)"}, {"smiles": "C1=C(CCNc2ncnc3c2cnn3-c2ccccc2)CCCC1", "inhibition": "2% (inactive)"}, {"smiles": "O=C(Nc1ncc([N+](=O)[O-])s1)C1COc2ccccc2O1", "note": "(stereo not drawn)", "inhibition": "98.8% (active)"}, {"smiles": "Cc1ccc(NC(=O)c2sccc2C)cc1[N+](=O)[O-]", "inhibition": "78% (active)"}, {"smiles": "O=C(OC1CCOC1=O)c1ccc(-c2nc3ccccc3s2)s1", "note": "(stereo not drawn)", "inhibition": "92.5% (active)"}, {"smiles": "COC(=O)c1sc(NC(=O)c2ccc(OC)cc2OC)nc1C", "inhibition": "56.9% (active)"}, {"smiles": "COc1ccc(C(=O)Nc2ccc(F)cc2F)cc1", "inhibition": "-4.2% (inactive)"}, {"smiles": "CSC1=N/C(=C\\C=C\\c2cccs2)C(=O)S1", "inhibition": "69.4% (active)"}, {"smiles": "O=C(OCC(=O)N1CCN(c2ccccc2)CC1)c1ccc([N+](=O)[O-])s1", "inhibition": "64.2% (active)"}, {"smiles": "COc1ccc(/C=N/Nc2ccccc2C(=O)O)cc1", "inhibition": "97.3% (active)"}, {"smiles": "O=C(Nc1ccc(F)cc1)c1cc2c(s1)CCCC2", "inhibition": "93.3% (active)"}, {"smiles": "COc1ccc(-n2ncc3c(SCC(=O)NNC(C)=O)ncnc32)cc1", "inhibition": "11.5% (inactive)"}, {"smiles": "Cc1ccnc(NC(=O)c2ccoc2C)c1", "inhibition": "85.8% (active)"}, {"smiles": "O=C(Nc1cccnc1Cl)c1cc(-c2ccccc2O)on1", "inhibition": "8.6% (inactive)"}, {"smiles": "COc1cc(C#Cc2ccc3cc(CCCO)oc(=O)c3c2)cc(OC)c1", "inhibition": "56.9% (active)"}, {"smiles": "C/C(=N\\Nc1nc2ccccc2[nH]1)c1cccs1", "inhibition": "49.6% (inactive)"}, {"smiles": "CCc1ccc(NC(=O)C(=O)NNC(=O)c2cccs2)cc1", "inhibition": "58.4% (active)"}, {"smiles": "FC(F)(F)c1ccnc(Oc2ccc(C3=NCCS3)cc2)c1", "inhibition": "36.3% (inactive)"}, {"smiles": "Cc1cccc(-c2noc(-c3ccc(F)cc3)n2)c1", "inhibition": "63.5% (active)"}, {"smiles": "O=c1c2c(nc3cc(-c4cccc(Cl)c4)[nH]n13)CCCC2", "inhibition": "-9.4% (inactive)"}, {"smiles": "COc1ccc(C(=O)Nc2ccc3c(c2)OCO3)cc1OC", "inhibition": "8.9% (inactive)"}, {"smiles": "Cc1cc(C(=O)N/N=C/c2ccc(N3CCOCC3)cc2)c(C)o1", "inhibition": "86.9% (active)"}, {"smiles": "O=C(Nc1ccc(Cl)cc1)c1ccsn1", "inhibition": "49.7% (inactive)"}, {"smiles": "O=C1/C(=C/c2cccs2)CCc2ccccc21", "inhibition": "98.3% (active)"}, {"smiles": "O=C(Nc1ccccc1C(=O)Nc1ccncc1)c1ccc([N+](=O)[O-])cc1", "inhibition": "47.2% (inactive)"}, {"smiles": "Oc1cccc2ccc(/C=C/c3ccc(Br)s3)nc12", "inhibition": "31.2% (inactive)"}, {"smiles": "Nc1ccc(-c2nnc(-c3ccc(-c4ccccc4)cc3)o2)cc1", "inhibition": "11.8% (inactive)"}]}, {"target": "Sentrin-specific protease 6 (Homo sapiens) (UniProt Q9GZR1)", "sequence (Q9GZR1 628-1112 limits assumed)": "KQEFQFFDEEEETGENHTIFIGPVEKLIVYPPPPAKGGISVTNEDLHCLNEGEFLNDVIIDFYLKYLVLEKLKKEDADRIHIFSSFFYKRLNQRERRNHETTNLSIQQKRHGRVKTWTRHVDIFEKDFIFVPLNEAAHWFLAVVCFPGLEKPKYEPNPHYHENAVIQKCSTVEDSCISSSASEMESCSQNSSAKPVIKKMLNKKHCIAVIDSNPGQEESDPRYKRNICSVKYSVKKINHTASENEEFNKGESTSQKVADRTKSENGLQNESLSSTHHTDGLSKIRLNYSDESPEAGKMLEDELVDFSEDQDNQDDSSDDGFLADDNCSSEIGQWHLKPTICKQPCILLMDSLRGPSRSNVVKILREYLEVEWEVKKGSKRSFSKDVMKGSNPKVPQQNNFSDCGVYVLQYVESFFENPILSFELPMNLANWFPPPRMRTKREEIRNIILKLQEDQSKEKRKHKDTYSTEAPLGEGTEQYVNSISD", "experiment": "SENP6 protease inhibitors, confirmation, biochemical, luminescence, single concentration (AID 488915;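 active means mean inhibition above about 50% in the one-dose retest, limit read from the data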)", "conditions": "recombinant SENP6, Z-RLRGG-aminoluciferin luminescence; at 12.5 µM; stronger effect = higher value", "values": [{"smiles": "O=[N+]([O-])c1ccccc1N/N=C1\\CCc2ccccc21", "inhibition": "-5.8% (inactive)"}, {"smiles": "CCCCSc1nnc(-c2ccc(C)cc2)o1", "inhibition": "60.5% (active)"}, {"smiles": "COc1ccc2nc(Nc3nc4cc5c(cc4s3)OCCO5)sc2c1", "inhibition": "63% (active)"}, {"smiles": "Cc1ccc(O)c(CNc2nc3ccccc3n2C)c1", "inhibition": "-7.9% (inactive)"}, {"smiles": "Cc1[nH]n(-c2ccc([N+](=O)[O-])cc2)c(=O)c1C=NCCN1CCN(C(=O)c2ccccc2F)CC1", "inhibition": "17.1% (inactive)"}, {"smiles": "N=c1c2c3c(sc2nc2n1CCCCC2)CCCC3", "inhibition": "8.4% (inactive)"}, {"smiles": "O=C(ON=C1CCN(S(=O)(=O)c2ccccc2)CC1)c1ccc(Cl)cc1", "inhibition": "15.5% (inactive)"}, {"smiles": "Oc1ccc(Br)cc1C=Nc1ccc2[nH]ncc2c1", "inhibition": "2.1% (inactive)"}, {"smiles": "O=c1c(-c2ccccc2)coc2cc(O)ccc12", "inhibition": "60.2% (active)"}, {"smiles": "O=C1/C(=C/c2cccs2)CCC1C1CCCC1", "note": "(stereo not drawn)", "inhibition": "52.1% (active)"}, {"smiles": "O=c1oc2cc(O)ccc2cc1-c1ccc(F)cc1", "inhibition": "99.7% (active)"}, {"smiles": "O=C(COc1ccc2oc3c(c2c1)CCCC3)Nc1ccccn1", "inhibition": "12.8% (inactive)"}, {"smiles": "COc1cccc(C(=O)c2cc3ccc(O)cc3oc2=O)c1", "inhibition": "100% (active)"}, {"smiles": "C1=C(CCNc2ncnc3c2cnn3-c2ccccc2)CCCC1", "inhibition": "22% (inactive)"}, {"smiles": "O=C(Nc1ncc([N+](=O)[O-])s1)C1COc2ccccc2O1", "note": "(stereo not drawn)", "inhibition": "99.8% (active)"}, {"smiles": "Cc1ccc(NC(=O)c2sccc2C)cc1[N+](=O)[O-]", "inhibition": "77.5% (active)"}, {"smiles": "O=C(OC1CCOC1=O)c1ccc(-c2nc3ccccc3s2)s1", "note": "(stereo not drawn)", "inhibition": "95.8% (active)"}, {"smiles": "COC(=O)c1sc(NC(=O)c2ccc(OC)cc2OC)nc1C", "inhibition": "34.4% (inactive)"}, {"smiles": "COc1ccc(C(=O)Nc2ccc(F)cc2F)cc1", "inhibition": "60.2% (active)"}, {"smiles": "CSC1=N/C(=C\\C=C\\c2cccs2)C(=O)S1", "inhibition": "75.6% (active)"}, {"smiles": "O=C(OCC(=O)N1CCN(c2ccccc2)CC1)c1ccc([N+](=O)[O-])s1", "inhibition": "80.9% (active)"}, {"smiles": "COc1ccc(/C=N/Nc2ccccc2C(=O)O)cc1", "inhibition": "97.5% (active)"}, {"smiles": "O=C(Nc1ccc(F)cc1)c1cc2c(s1)CCCC2", "inhibition": "93.7% (active)"}, {"smiles": "COc1ccc(-n2ncc3c(SCC(=O)NNC(C)=O)ncnc32)cc1", "inhibition": "48.8% (inactive)"}, {"smiles": "Cc1ccnc(NC(=O)c2ccoc2C)c1", "inhibition": "88.9% (active)"}, {"smiles": "O=C(Nc1cccnc1Cl)c1cc(-c2ccccc2O)on1", "inhibition": "17.8% (inactive)"}, {"smiles": "COc1cc(C#Cc2ccc3cc(CCCO)oc(=O)c3c2)cc(OC)c1", "inhibition": "72.2% (active)"}, {"smiles": "C/C(=N\\Nc1nc2ccccc2[nH]1)c1cccs1", "inhibition": "49.2% (inactive)"}, {"smiles": "CCc1ccc(NC(=O)C(=O)NNC(=O)c2cccs2)cc1", "inhibition": "73.4% (active)"}, {"smiles": "FC(F)(F)c1ccnc(Oc2ccc(C3=NCCS3)cc2)c1", "inhibition": "42.8% (inactive)"}, {"smiles": "Cc1cccc(-c2noc(-c3ccc(F)cc3)n2)c1", "inhibition": "69.8% (active)"}, {"smiles": "O=c1c2c(nc3cc(-c4cccc(Cl)c4)[nH]n13)CCCC2", "inhibition": "0% (inactive)"}, {"smiles": "COc1ccc(C(=O)Nc2ccc3c(c2)OCO3)cc1OC", "inhibition": "77.3% (active)"}, {"smiles": "Cc1cc(C(=O)N/N=C/c2ccc(N3CCOCC3)cc2)c(C)o1", "inhibition": "86.6% (active)"}, {"smiles": "O=C(Nc1ccc(Cl)cc1)c1ccsn1", "inhibition": "46.8% (inactive)"}, {"smiles": "O=C1/C(=C/c2cccs2)CCc2ccccc21", "inhibition": "99.1% (active)"}, {"smiles": "O=C(Nc1ccccc1C(=O)Nc1ccncc1)c1ccc([N+](=O)[O-])cc1", "inhibition": "57.2% (active)"}, {"smiles": "Oc1cccc2ccc(/C=C/c3ccc(Br)s3)nc12", "inhibition": "63.9% (active)"}, {"smiles": "Nc1ccc(-c2nnc(-c3ccc(-c4ccccc4)cc3)o2)cc1", "inhibition": "10.8% (inactive)"}]}]}
